From PubChem
KKLEB tox: cytotoxicity in KKLEB CF airway cells, primary screen, cytotoxicity control for CF NF-kB inhibitor project, cell-based, uHTS, fluorescence assay plates; KKLEB CF airway cells viability, ATPlite luminescence, overnight; active compounds read low; cells stimulated with P. aeruginosa culture filtrate; activity change (cytotoxicity), % at 5 µM; actives 0.36% (n = 360,000); AID 602141, 2011;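 active = corrected activity change at or below -50% at 5 µM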
Peg3 prom inh: Peg3 promoter-driven luciferase inhibitors, primary screen, cell-based, HeLa, luciferase luminescence | HeLa PEG-Prom luciferase reporter, overnight | inhibition, % at 20 µM | actives 1.7% (n = 360,000) | AID 588405, 2011;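 active = inhibition of at least 50% at 20 µM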
Shn3 inh set2: reduction of Shn3 3'UTR firefly luciferase signal, primary screen, Schnurri-3 inhibitor project, cell-based, Clone20 osteoblasts, set 2. Clone20 osteoblast Shn3 3'UTR firefly luciferase, 24 h. inhibition, % at 12.5 µM. actives 0.52% (n = 360,000). AID 588674, 2011;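 active = mean inhibition of at least 75% with every replicate also reaching 75%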;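 note: 0% = median of neutral control wells and 100% = pilot-screen positive control compound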
MITF TRPM1 inh: inhibitors of MITF-dependent TRPM1 promoter reporter, primary screen, cell-based, SK-MEL-5, single point, luciferase; SK-MEL-5 TRPM1 promoter luciferase, 24 h; actives 0.83% (n = 330,000); inhibition, % at 12.5 µM;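 active = mean inhibition across replicates of 60% or more, whatever share of single replicates reaches that level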
CF NFkB inh: inhibitors of PAF-induced NF-kB signaling, primary screen, cell-based, GFP fluorescence, uHTS; actives 0.86% (n = 360,000); inhibition, % at 5 µM; KKLEB NF-kB-GFP reporter, GFP fluorescence overnight;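 active = at least 50% inhibition at 5 µM, scaled per plate between neutral and stimulator controls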;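 note: PAF is a Pseudomonas aeruginosa culture filtrate used as stimulus; plate controls were PAF-stimulated DMSO wells for no effect and unstimulated DMSO wells for full effect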
HIF-2a inh: HIF-2a reporter inhibitors, primary screen, luminescence, 786-0 RCC cells | inhibition, % at 18.8 µM | 786-0 RCC cells HIF-2a reporter, luciferase luminescence, overnight | actives 0.72% (n = 360,000);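 active = inhibition of the luminescence signal of 40% or more relative to plate controls, in a single-dose primary screen at 18.75 µM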
Mdm2-MdmX confirm: retested Mdm2-MdmX interaction blockers, confirmation, cell-based, luminescence, single concentration, set 2; shares compounds with HIF-2a inh; SaOS-2 split-luciferase Mdm2/MdmX complementation; inhibition, % at 8 µM; actives 99% (n = 740); AID 504601, 2011;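 active = mean inhibition of the luminescence signal across two replicates at or above 26 percent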
HIF-2a conf: HIF-2a reporter inhibitor retest, confirmation, luminescence, 786-0 RCC cells. shares compounds with HIF-2a inh. HIF-2a luciferase reporter luminescence, overnight. inhibition, % at 18.8 µM. actives 56% (n = 1,800). AID 651580, 2012;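 active = mean inhibition across four replicates of at least 40 percent at the single tested concentration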
HIF-1a counter: HIF-1a luciferase reporter signal reduction – MiaPaCa-2 cells, single concentration, counter-screen for HIF-2a inhibitor project, confirmation; shares compounds with HIF-2a inh; MiaPaCa-2 HIF-1a luciferase reporter, desferoxamine, overnight; inhibition, % at 18.8 µM; actives 72% (n = 1,800);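 active = mean inhibition of the reporter signal across four replicates at the single tested dose of 50% or more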
* = called active by the depositor. The list is not random: actives were taken first. Their share in the collection is about 2.8%.

Results for O=C(CN(Cc1ccccc1)C(=O)CCl)c1cccc(Br)c1 ?
KKLEB tox: -67.2*; Peg3 prom inh: 10.9; Shn3 inh set2: 24.4; MITF TRPM1 inh: 23.1; CF NFkB inh: 61.3*; HIF-2a inh: 30.7; Mdm2-MdmX confirm: 103.0*

Results for Cc1cc(C2(c3ccc(O)c(C)c3)C(=O)Nc3ccccc32)ccc1O ?
KKLEB tox: 4.3; Peg3 prom inh: 80.0*; Shn3 inh set2: 31.9; MITF TRPM1 inh: 35.2; CF NFkB inh: -0.2; HIF-2a inh: 44.9*; HIF-2a conf: 22.4; HIF-1a counter: 69.3*

How did COc1ccc(OC)c(NC(=O)c2nc(S(=O)(=O)Cc3ccccc3)ncc2Cl)c1 do in these assays?
KKLEB tox: -105.2*; Peg3 prom inh: 106.4*; Shn3 inh set2: 97.1*; MITF TRPM1 inh: 94.8*; CF NFkB inh: 89.2*; HIF-2a inh: 88.9*; Mdm2-MdmX confirm: 102.7*; HIF-2a conf: 99.1*; HIF-1a counter: 104.4*

Results for Cc1cc(C)n(C(=O)/C(C#N)=N\Nc2ccccc2[N+](=O)[O-])n1 ?
KKLEB tox: 2.9; Peg3 prom inh: 13.9; Shn3 inh set2: -48.1; MITF TRPM1 inh: -4.8; CF NFkB inh: -18.7; HIF-2a inh: 7.3

Results for O=[N+]([O-])c1cc(S(=O)(=O)C(F)(F)F)ccc1Sc1nc2ccccc2s1 ?
KKLEB tox: -37.8; Peg3 prom inh: 110.4*; Shn3 inh set2: 97.7*; MITF TRPM1 inh: 54.1; CF NFkB inh: 9.9; HIF-2a inh: 55.5*; HIF-2a conf: 34.4; HIF-1a counter: 100.7*

What do the screens show for `Cc1ccc(-c2nc3cc(N)ccc3o2)cc1Br`?
KKLEB tox: 4.0; Peg3 prom inh: -302.8; Shn3 inh set2: -65.4; MITF TRPM1 inh: -25.4; CF NFkB inh: -4.0; HIF-2a inh: -125.7

What do the screens show for `Cc1cc(C)cc(N=c2c([N+](=O)[O-])nn(-c3ccc4c(c3)OCCO4)n2O)c1`?
KKLEB tox: -11.6; Peg3 prom inh: -58.9; Shn3 inh set2: -7.3; MITF TRPM1 inh: 7.1; CF NFkB inh: 20.0; HIF-2a inh: -102.7

How did Cc1c(-c2ccc(Br)cc2)[n+](=O)c2c(n1[O-])CCCC2 do in these assays?
KKLEB tox: 1.6; Peg3 prom inh: -9.5; Shn3 inh set2: -16.5; MITF TRPM1 inh: 4.0; CF NFkB inh: -4.2; HIF-2a inh: 12.6

What do the screens show for `Cc1ccc2nc(-c3cc(-c4ccccc4)no3)cn2c1`?
KKLEB tox: -5.5; Peg3 prom inh: 11.2; Shn3 inh set2: 48.9; MITF TRPM1 inh: 30.8; CF NFkB inh: -4.2; HIF-2a inh: -31.5

What do the screens show for `O=C(NC(=C(Cl)Cl)S(=O)(=O)c1ccc(Cl)cc1)c1ccccc1`?
KKLEB tox: -5.3; Peg3 prom inh: 60.8*; Shn3 inh set2: -16.6; MITF TRPM1 inh: 38.2; CF NFkB inh: 24.6; HIF-2a inh: 62.4*; HIF-2a conf: 4.1; HIF-1a counter: 103.3*

What do the screens show for `Clc1ccc2c(c1)-c1ccccc1C1=NCCN12`?
KKLEB tox: -2.0; Peg3 prom inh: 109.7*; Shn3 inh set2: 2.7; CF NFkB inh: -212.7; HIF-2a inh: 45.0*; HIF-2a conf: -59.0; HIF-1a counter: 103.9*

Results for CCC1(C)Cc2c(sc3nnn(CC(=O)Nc4ccc(C)cc4)c(=O)c23)CO1 (stereo not drawn) ?
KKLEB tox: 7.3; Peg3 prom inh: 42.5; Shn3 inh set2: 13.9; MITF TRPM1 inh: 3.1; CF NFkB inh: -5.8; HIF-2a inh: 12.0

How did CCOC(=O)C1=C(C)NC2=C(C(=O)CC(c3cccs3)C2)C1c1cccs1 (stereo not drawn) do in these assays?
KKLEB tox: -5.9; Peg3 prom inh: 20.3; Shn3 inh set2: 7.6; MITF TRPM1 inh: inconclusive; CF NFkB inh: 15.8; HIF-2a inh: 46.4*; HIF-2a conf: 52.1*; HIF-1a counter: 63.3*

What do the screens show for `NC(CO)c1csc(NC(=O)Nc2cccc(Cl)c2)n1` (stereo not drawn)?
KKLEB tox: 3.6; Peg3 prom inh: -3.1; Shn3 inh set2: -11.1; CF NFkB inh: -5.0; HIF-2a inh: -17.2

Results for CC(=O)C(=Cc1ccc(-c2ccccc2)cc1)C(=O)c1ccccc1 ?
HIF-2a inh: 65.1*; HIF-2a conf: -18.6; HIF-1a counter: 103.2*

Results for Cc1ccccc1NC(=O)CSc1nnc(C2CC2)n1CC1CCCO1 (stereo not drawn) ?
KKLEB tox: -3.8; Peg3 prom inh: -8.0; Shn3 inh set2: -14.9; MITF TRPM1 inh: 1.9; CF NFkB inh: 15.9; HIF-2a inh: -1.6

How did N#CC1c2ccccc2C=CN1C(=O)N(c1ccccc1)c1ccccc1 (stereo not drawn) do in these assays?
KKLEB tox: 6.1; Peg3 prom inh: 47.4; Shn3 inh set2: -10.1; MITF TRPM1 inh: 23.6; CF NFkB inh: 45.2; HIF-2a inh: 77.4*; HIF-2a conf: 6.3; HIF-1a counter: 107.9*

What do the screens show for `Cc1c(N2C(=O)c3cccc4cccc(c34)C2=O)cnn1C`?
KKLEB tox: 5.0; Peg3 prom inh: -0.3; Shn3 inh set2: 23.1; MITF TRPM1 inh: 8.6; CF NFkB inh: 3.7; HIF-2a inh: -4.4

Results for COc1ccc(C(=O)c2c(C(F)(F)F)oc3c2C(=O)c2ccccc2C3=O)cc1 ?
KKLEB tox: -82.6*; Peg3 prom inh: 99.4*; Shn3 inh set2: 97.2*; MITF TRPM1 inh: 104.9*; CF NFkB inh: 88.4*; HIF-2a inh: 27.1; Mdm2-MdmX confirm: 97.2*

How did CC(C)c1ccc(NC(=O)Nc2nc(C(N)C3CCCCC3)cs2)cc1 (stereo not drawn) do in these assays?
KKLEB tox: -45.2; Peg3 prom inh: 94.8*; Shn3 inh set2: 97.4*; CF NFkB inh: 45.2; HIF-2a inh: 49.6*; HIF-2a conf: 10.9; HIF-1a counter: 105.8*
